Test results: PubChem BioAssay (NCI)
Values joined by “and” are separate entries in the source; they are usually repeats but may differ in a detail not shown here. Identical values can stand only once. The panel holds about 79,000 compounds, 15% with a hit somewhere; the sample as a whole holds those more often. A number with no mark means an inactive call. Active and inactive are the calls of the source. Rule as the data show it: active = growth inhibition above about 70%; inactive = the rest.

Experiment: NCI Yeast Anticancer Drug Screen. Data for the rad50 strain (AID 155);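 also: 0% = growth of vehicle-only cultures of the same strain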
Settings: S. cerevisiae rad50 strain growth inhibition, active compounds read high
Experimental: Growth inhibition of yeast strains with defined genetic alterations is measured as a screen for potential anti-cancer activity. Selected strains with alterations in DNA damage repair or cell cycle control were exposed to compounds and growth inhibition was measured relative to vehicle treated controls. The strain used in this assay is rad50

[1] = at 5.0 µM (retest, dose inferred, filed as 0.5)
[2] = at 50.0 µM (retest, dose inferred, filed as 5.0)

SMILES	growth inhibition [1]	growth inhibition [2]	growth inhibition (at 50.0 µM)
c1ccc(-c2cc3cc4ccccc4cn3c2)cc1	58%	93% (active)	83.8% (active)
CCC[CH2][Sn]([CH2]CCC)([CH2]CCC)[O]C(=O)C(OC(C)=O)c1ccccc1 (configuration not stated)	99% (active)	99% (active)	91.5% (active)
O=[N+]([O-])/C(=C/c1ccccc1)c1ccccc1	99% (active)	99% (active)	99.6% (active)
O=[N+]([O-])c1ccc(C2N(Cc3ccc(Cl)cc3)CCN2Cc2ccc(Cl)cc2)cc1	58%	94% (active)	82.2% (active)
CC1=CC(=O)C=CC1(C)C(Cl)(Cl)Cl (configuration not stated)	-16%	-24%	-3.05%
Nc1cccc2c1-c1ccccc1C2=O	15%	89% (active)	–
CC(C)(C)S(=O)(=O)O.[Ag]	99% (active)	99% (active)	–
O=C(CBr)C(Br)C(Br)c1ccccc1 (configuration not stated)	98% (active)	99% (active)	–
CCOc1ccc(C(CN2CCOCC2)C(C)=O)cc1OC (configuration not stated)	-3%	30%	72.5% (active)
O=[N+]([O-])c1ccc2nc3ccccc3[n+]([O-])c2c1	25%	99% (active)	–
COc1ccc2c(c1)C(OC)C1c3c(cc4c(c3-2)OCO4)CCN1C (configuration not stated)	24%	52%	-23.1%
COc1cc(/C=C2\SC(=S)N(/C=C/c3nc4ccccc4[nH]c3=O)C2=O)cc(OC)c1OC	-9%	57%	8.55%
C=C1C(=O)C2=CC1CCC(=O)C1(C)CCC(OC(C)=O)C(C)(C)C1CC2O (configuration not stated)	16%	52%	82.1% (active)
Cc1nc([N+](=O)[O-])c(Sc2nncc(-c3ccccc3)n2)n1C	8%	34%	97.3% (active)
O=C(CC(=O)c1ccc(Cl)cc1)Cc1ccc2ccccc2n1	–	–	8.9% and 43.4%
NCCCNCCSSC/C=C\CSSCCNCCCN	–	–	1.9% and -5.5%
COC(=O)C(Cc1ccccc1)NC(=O)C(CNC(=O)OCc1ccccc1)C(=O)OCc1ccccc1 (configuration not stated)	–	–	16.2% and -13.2%
Nc1ccc(CCc2ccc(N)cc2)cc1	–	–	2.95% and -24.4%
